# Reference: PubChem BioAssay AID641 (Vanderbilt High Throughput Screening Facility, 2007)
# In all, about 58,000 compounds went through this assay and about 3,400 (5.9%) were called active. The full list was thinned out, with actives kept by preference. Values without a mark were called inactive.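 How the source made its calls: active means luminescence count or its row- and column-corrected plate score outside the 99.7% band of the plate's sample wells, on either side; inactive means the rest.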
# Target: D(1A) dopamine receptor (Homo sapiens) (UniProt P21728)
# Sequence (P21728 whole entry, looked up): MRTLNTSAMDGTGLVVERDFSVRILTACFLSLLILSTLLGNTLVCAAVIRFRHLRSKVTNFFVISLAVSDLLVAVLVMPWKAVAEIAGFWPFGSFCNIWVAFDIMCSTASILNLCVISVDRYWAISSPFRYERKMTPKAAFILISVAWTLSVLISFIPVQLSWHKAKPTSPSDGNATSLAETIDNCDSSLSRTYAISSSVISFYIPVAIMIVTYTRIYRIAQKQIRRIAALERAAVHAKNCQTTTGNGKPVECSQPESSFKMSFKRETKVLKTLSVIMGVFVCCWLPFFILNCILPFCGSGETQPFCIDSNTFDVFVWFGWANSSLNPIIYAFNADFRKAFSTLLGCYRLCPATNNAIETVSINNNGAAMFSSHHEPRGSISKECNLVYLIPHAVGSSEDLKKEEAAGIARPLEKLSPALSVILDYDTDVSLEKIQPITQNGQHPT
# Test: D1 CRE-luciferase signal change, two-sided – cell-based, HEK293 D1, dopamine EC30, D1 allosteric modulator project, primary screen (AID 641)
# Settings: dopamine EC30 potentiation, at 10 µM, actives deviate in either direction
row,Structure (SMILES),B-score
1,CN1C(=O)CC(N2CCN(c3ccccn3)CC2)C1=O (stereo not given),-0.0528
2,COC(CCN(C)C)(c1ccccc1)c1ccccc1,-0.765
3,O=C(O)c1ccc(NC(=O)c2cccs2)cc1,0.0162
4,CCc1ccccc1N(CC(=O)NCCSCc1ccco1)S(C)(=O)=O,0.0216
5,CCOC(=O)c1cnc2sccn2c1=O,-0.341
6,COC(=O)C(C)C1Sc2ccccc2NC1=O (stereo not given),4.51 (active)
7,Cc1ccc(-c2nn(-c3ccccc3)cc2CN(Cc2ccccc2)C(=O)CCC(=O)O)o1,13.6 (active)
8,COC(=O)c1ccc(CSc2nc3ccccc3c(=O)n2-c2cccc(OC)c2)o1,2.88
9,COc1ccc2[nH]c(=O)c(CN(CC3CCCO3)C(=O)Nc3ccccc3)cc2c1 (stereo not given),-0.175
10,CCOC(=O)c1cc(-c2ccc(Cl)s2)nc2c1c(C)nn2C,0.665
11,COc1ccc(-c2nc(CS(=O)CC(=O)NCc3ccccn3)c(C)o2)cc1 (stereo not given),-1.3
12,CCCC(C(=O)N1CCOCC1)N1C(=O)C2C3C=CC(C3)C2C1=O (stereo not given),-0.388
13,Cn1c(Cc2csc(N)n2)nnc1SC/C=C/c1ccccc1,0.477
14,O=C(Cn1[nH]c(=O)c2ccccc2c1=O)Nc1cccc(-c2nnc3n2CCCCC3)c1,0.394
15,Cn1nnnc1SCC(=O)N1CCN(Cc2ccccc2)CC1,0.031
16,Cc1ccc(N(CC(O)CN2CCCC2)S(=O)(=O)c2ccccc2)cc1 (stereo not given),0.09
17,Cc1ccc(-n2ncc3c2ncn2nc(-c4ccco4)nc32)c(C)c1,0.753
18,CN1CCN(CC(O)COCc2ccc3c(c2)OCO3)CC1 (stereo not given),3.63 (active)
19,COc1ccc2c(Cl)c(-c3nnco3)sc2c1,-2.33
20,COC(=O)c1sc(NC(=O)c2csc3c2CCCC3)nc1C,0.102
21,CC(C)C(=O)Nc1cccc(C(=O)Nc2ccc3c(c2)OCO3)c1,-3.26 (active)
22,C/C(O)=C\c1nc(=O)c2c(C)cc(C)nc2n1-c1ccccc1,0.549

row,Structure (SMILES),B-score
1,Clc1ccc(C2CC(c3cccs3)n3ncnc3N2)cc1Cl (stereo not given),2.58
2,CCOC(=O)c1cc(C)sc1NC(=O)C1CCC1,7.64 (active)
3,COc1ccc(C(=O)N2CCC(C(=O)Nc3cccc(C)c3)CC2)cc1OC,-0.521
4,COc1ccc(OCC(=O)N2CCOCC2)cc1,0.809
5,CCOc1ccccc1N(CC(=O)Nc1ccccc1C(=O)OC)S(C)(=O)=O,0.461
6,Cc1onc(-c2ccccc2)c1C(=O)Nc1ccccc1C#N,-4.73 (active)
7,CCOC(=O)Cn1c(=O)oc2cc(S(=O)(=O)N(C)Cc3ccco3)ccc21,0.239
8,COc1cc(-c2nn3c(-c4cccc(C)c4)nnc3s2)cc(OC)c1OC,5.22 (active)
9,Cc1cc(C(=O)N2CCN(c3ccccn3)CC2)c(C)o1,-0.0773
10,CC(C)n1c(C(O)c2ccccc2)nc2ccccc21 (stereo not given),3.08 (active)
11,OC(COc1ccccc1)Cn1cc(Br)cn1 (stereo not given),-0.000319
12,COc1ccc(N2CCN(C(c3cc4ccc(C)cc4[nH]c3=O)c3nnnn3C3CCCC3)CC2)cc1 (stereo not given),0.0349
13,COc1ccc(OC)c(S(=O)(=O)Nc2ccccc2F)c1,0.662
14,O=C(CSc1nc(-c2ccco2)cc(C(F)(F)F)n1)NCc1cccs1,0.0388
15,CCOc1ccc(-c2nnn(CC(=O)N3CCN(c4ccc(F)cc4)CC3)n2)cc1OCC,-0.401
16,CCOc1cc(NC(=O)c2ccco2)c(OCC)cc1NC(=O)COc1ccccc1,-0.0288
17,COc1ccc(-n2c(Cc3cccn3C)nnc2SCC(=O)Nc2cc(C)cc(C)c2)cc1,11.4 (active)
18,CCCOC(=O)CC1C(=O)NCCN1Cc1ccc(F)cc1 (stereo not given),-0.0757
19,O=C(c1cccs1)N1CCN(Cc2ccc3c(c2)OCO3)CC1,-0.554
20,Cc1ccccc1Cn1c(=O)[nH]c2ccccc21,-0.259
21,Cc1noc(NS(=O)(=O)c2ccc(N3CC(O)=C(c4ccccc4)C3=N)cc2)c1C,0.215
22,CCOC(=O)N1CCN(C(=O)CN(c2ccc(C)c(C)c2)S(=O)(=O)c2ccccc2)CC1,-0.0191

row,Structure (SMILES),B-score
1,N/C(=N\c1nc2ccccc2o1)NC(=O)C(Cc1ccccc1)N1C(=O)c2ccccc2C1=O (stereo not given),-0.0263
2,O=C(C1CCC1)N1CCc2cc(S(=O)(=O)NCc3cccnc3)ccc21,4.59 (active)
3,COCCCNC(=O)c1c(F)c(F)c(F)c(F)c1F,-0.712
4,CCOc1ccc(Cn2nnc(C(=O)NCc3ccccc3)c2N)cc1,0.835
5,CN(C)Cc1c(O)ccc2occ(C(O)c3ccccc3)c12 (stereo not given),0
6,CC(C)(CNCC(O)c1ccccc1)N1CCOCC1 (stereo not given),0.153
7,COC(=O)[C@H](C(C)C)n1c(C)c(C(C)=O)c(C(C)=O)c1C,4.12 (active)
8,CCOc1ccccc1/C=c1\sc2nc(-c3ccco3)nn2c1=O,-0.399
9,N#Cc1c2c(c(N3CCN(CCO)CC3)n3c1nc1ccccc13)CCCC2,4.34 (active)
10,FC(F)(F)c1nnc2sc(-c3ccco3)nn12,0.0156
11,Cc1noc(C)c1S(=O)(=O)N(CC(=O)NCc1ccc(Cl)cc1)c1ccc2c(c1)OCO2,0.0431
12,CCCc1[nH]nc2c1C(C1CC=CCC1)C(C#N)=C(N)O2 (stereo not given),-0.104
13,CCOC(=O)c1ccccc1NC(=O)CC1Nc2ccccc2NC1=O (stereo not given),-0.897
14,CCOC(=O)C1Cn2c(nc3c(c2=O)C(C)(CC)Cc2ccccc2-3)S1 (stereo not given),-0.309
15,Cc1c(CN2CCC(C)CC2)c(=O)n(-c2ccccc2)n1C,0.319
16,CN(CCC#N)c1ncnc2scc(-c3ccccc3)c12,1.98
17,Cc1cccc(NC(=O)C2CCN(S(=O)(=O)c3cccc4cccnc34)CC2)c1,-1.64
18,COC(=O)Cc1cc(=O)n(-c2nc3ccccc3s2)[nH]1,0.0542
19,COc1ccc(S(=O)(=O)N2CCOCC2)cc1C(=O)Nc1nc2ccccc2s1,-0.687
20,COc1ccc(C2CC(c3ccc(C)cc3)Nc3ncnn32)cc1 (stereo not given),0.317
21,COC(=O)c1ccc(OC(=O)c2nn(C)cc2Cl)c(OC)c1,-3.71 (active)
